# Data reported in PubChem BioAssay AID1778 (Sanford-Burnham Center for Chemical Genomics, 2009).
# Values joined by “and” are separate entries in the source; they are usually repeats but may differ in a detail not shown here. Identical values can stand only once. Screen size: about 290,000 compounds; about 260 (0.09%) were called active. For the sample, actives were picked, then their nearest neighbours and some compounds at random. Entries with a potency or affinity are not part of this list. Values without a mark were called inactive. No stated cut-off is given here; in the data, active means inhibition above about 50%; inactive means the rest.
# Target: Kappa-type opioid receptor (Homo sapiens) (UniProt P41145)
# Assay: kappa opioid receptor blockers – cell-based, luminescence, uHTS (AID 1778)
# Details: KOR beta-arrestin recruitment, antagonist mode, stronger effect = higher value; at 10 µM unless noted
# Kappa-type opioid receptor (Homo sapiens), sequence (P41145 whole entry, looked up): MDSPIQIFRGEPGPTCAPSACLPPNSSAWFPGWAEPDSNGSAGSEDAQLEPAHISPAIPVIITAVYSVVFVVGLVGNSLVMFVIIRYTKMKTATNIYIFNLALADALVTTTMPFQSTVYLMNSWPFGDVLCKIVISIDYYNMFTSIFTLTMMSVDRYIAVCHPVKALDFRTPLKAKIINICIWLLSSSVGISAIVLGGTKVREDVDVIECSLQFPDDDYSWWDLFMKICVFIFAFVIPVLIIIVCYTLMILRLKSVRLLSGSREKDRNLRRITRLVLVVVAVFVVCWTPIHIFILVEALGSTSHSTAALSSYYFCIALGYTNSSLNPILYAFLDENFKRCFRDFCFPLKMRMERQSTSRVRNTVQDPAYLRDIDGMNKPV
row,SMILES,inhibition
1,Cc1cccc(C(=O)c2ccccc2C(=O)O)c1,19.6%
2,Cc1c(N=c2scc(-c3ccccc3)n2C)c(=O)n(-c2ccccc2)n1C,16.6%
3,Fc1ccccc1-c1nc(-c2cnccc2C(F)(F)F)no1,11.7%
4,COc1cccc2sc(Nc3nc(-c4cc5ccccc5oc4=O)cs3)nc12,-2.1%
5,c1coc(CN=C2NC(=NCc3ccco3)c3ccccc32)c1,-31.2%
6,COc1cc(/C=C/c2ccc3c(Br)cc(Br)c(O)c3n2)ccc1O,57.8% (active)
7,Cc1[nH]oc(=O)c1N=Nc1ccccc1,-11%
8,COc1ccc(C(=O)/C=C/C(=O)N(Cc2ccccc2)C(C(=O)NC2CCCCC2)c2ccncc2)c(O)c1 (configuration not stated),9.1%
9,Cc1ccc(C)c(N=Nc2ccc(O)c3ncccc23)c1,60.4% (active)
10,C(=N\Nc1nc(-c2cccnc2)nc2ccccc12)/c1ccccc1,-5.2%
11,CC(/C=C\c1cccnc1)=C/C(=O)O,-0.4% and 17.9%
12,CCOc1ncccc1C(=O)NCCc1ccc(S(N)(=O)=O)cc1,-2.5%
13,Cc1cc(C)nc(-n2nc(C)cc2Nc2ccccc2)n1,-25%
14,CNC(=O)CSc1nc2ccccc2c(=O)n1-c1cc(OC)ccc1OC,0.7%
15,C/C(=N\NC(=O)c1c[nH]c2ccccc12)c1ccccn1,21.4%
16,O=C1c2ccccc2C(=O)N1c1ncc(Cc2ccc(Cl)cc2)s1,-50.6%
17,CC(C)(C)NC(=O)c1cc(NC(=O)c2cccs2)cc(NC(=O)c2cccs2)c1,-34.4%
18,Cc1ccc(NC(=O)c2cc(N3C(=O)CCC3=O)ccc2N2CCOCC2)cc1,-2.1% [at 20 µM]
19,O=C(OCCCOc1ccc(F)cc1)c1ccc(O)cc1O,-20.5%
20,COc1ccc(S(=O)(=O)N2CCN(C(=O)COc3ccc(C)c(C)c3)CC2)cc1OC,-25.1%
21,CC(=O)c1sc(-c2ccccc2)cc1N,4.5%
22,CC1CN(C(=S)SCC(=O)c2ccc(Cl)cc2)CC(C)O1 (configuration not stated),21.8%
23,O=C1CC(C2CCCO2)C(=O)N1c1ccccc1 (configuration not stated),-21.9%
24,COc1ccc(C(=O)/C=C/C(=O)N(CC(=O)NC2CCCCC2)Cc2ccc(F)cc2)c(O)c1,33.1%

row,SMILES,inhibition
1,Cc1ccc2nc(N3C(=O)CNC3=S)sc2c1,45.5%
2,CC(C)CCn1nnnc1CN1CCN(c2ccc(F)cc2)CC1,-16.4% [at 20 µM]
3,COc1ccc(N2CCN(C(=S)NC(=O)c3cccs3)CC2)c([N+](=O)[O-])c1,4.6%
4,O=C(O)c1nnn(-c2cc(C(F)(F)F)cc(C(F)(F)F)c2)c1-c1ccccc1,7.9%
5,Cc1ccc(NC2=C(Cl)C(=O)c3ccccc3C2=O)cc1,37.4%
6,O=C(Nc1nc2c(F)cc(F)cc2s1)c1ccco1,-20.5% [at 20 µM]
7,COc1ccc(C(=O)/C=C/C(=O)N(CC(=O)NC2CCCCC2)Cc2ccccc2OC)c(O)c1,56.3% (active)
8,COCc1cc(=O)[nH]c(Nc2nc3ccccc3o2)n1,14.7%
9,CCCc1nc2sc3c(=O)[nH]cnc3c2c2c1CCCC2,-21.3%
10,NC(=S)Nc1ncc(C(F)(F)F)cc1Cl,-71.5% [at 20 µM]
11,COC(=O)c1c(NC(=O)CN2CCN(c3ncccn3)CC2)sc(C(N)=O)c1C,-4.1%
12,CCOc1ccc(C(=O)/C=C/Nc2ccc(S(=O)(=O)Nc3onc(C)c3C)cc2)cc1,-11%
13,COc1ccc(CNC(=O)C2CCC(CNS(=O)(=O)c3ccc(C)cc3)CC2)cc1 (configuration not stated),5.5%
14,Cc1cc(OCC(=O)Nc2ccc(S(=O)(=O)N3CCN(C)CC3)cc2)ccc1Br,3.2%
15,C/C(=N\NC(=O)COc1ccccc1-c1ccccc1)c1ccc(O)cc1O,-14.4%
16,COc1ccc(CNC(=O)Nc2cccc3ccccc23)cc1,7.6%
17,Cc1ccc(S(=O)(=O)N2CCOCC2)cc1C(=O)NC1CCSc2ccccc21 (configuration not stated),27.2%
18,COc1cc(/C=C2\SC(=N)N(c3ccc(F)cc3)C2=O)ccc1O,-30.7%
19,FC(F)(F)c1cnc(N2CCCN(C(=S)Nc3ccccc3)CC2)c(Cl)c1,-20.9%
20,Nc1c2c(nc3sc4c(c13)CCCC4)-c1ccccc1CC2,9.5%
21,O=C(CO/N=C1\CCCc2nonc21)Nc1ccc(Br)cc1,24.7%
22,Cc1cccc(-n2c(SCc3ccc(C#N)cc3)nnc2-c2c[nH]c3ccccc23)c1,6.1%
23,COc1cccc(N2C(=O)C3C(C2=O)C3(c2ccccc2)c2ccccc2)c1 (configuration not stated),-3.2%
